Results as given in PubChem BioAssay AID1240 (Sanford-Burnham Center for Chemical Genomics, 2008).
Hit rate of the full screen: of about 50,000 compounds, about 800 (1.6%) showed an effect of 50% or more. The list comes from a sample in which strong results are over-represented; it also holds similar structures and randomly drawn compounds.

Biological target: Bcl-2-like protein 10 (Homo sapiens) (UniProt Q9HD36)
Assay: TR3 peptide-Bcl-B binding displacers, biochemical primary FP assay, phenotype converters (AID 1240);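 note: 0% = Bcl-B with tracer peptide and DMSO and 100% = tracer peptide lacking Bcl-B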
Conditions: GST-Bcl-B / FITC-TR3 peptide fluorescence polarization; stronger effect = higher value; compound at 3.75 mg/L

Sequence of Bcl-2-like protein 10 (Homo sapiens) (Q9HD36 whole entry, looked up): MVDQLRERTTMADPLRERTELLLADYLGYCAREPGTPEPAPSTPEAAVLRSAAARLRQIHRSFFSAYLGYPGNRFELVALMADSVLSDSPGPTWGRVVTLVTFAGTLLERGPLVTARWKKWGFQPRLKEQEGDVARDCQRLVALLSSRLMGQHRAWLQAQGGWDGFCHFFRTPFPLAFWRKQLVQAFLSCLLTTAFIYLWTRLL

Compound	displacement [%]
COc1cccc(OCCn2cc(/C=C3/SC(=S)NC3=O)c3ccccc32)c1	-15.1
CCc1cc(C)cc(OCCn2cc(/C=C3/SC(=S)N(C)C3=O)c3ccccc32)c1	123
C/C(=N\N=C1\NC(=O)C(CC(=O)Nc2ccc(Cl)cc2Cl)S1)c1ccc(Cl)cc1 (stereo not given)	15.5
O=C(N/N=C/c1ccc([N+](=O)[O-])o1)c1ccc(Cl)c(Cl)c1	19
Cc1cccc(N2CCN(C3=NC(=O)/C(=C/c4ccc(-c5cccc([N+](=O)[O-])c5)o4)S3)CC2)c1	9.8
CCN(CC)c1ccc(/C=N/NS(C)(=O)=O)cc1	7.3
COc1ccc(C(=O)Nc2ccc(Br)cn2)cc1OC	5.1
Cc1ccccc1NC(=O)c1ccc(C)c(S(=O)(=O)NCc2ccccc2)c1	-9.5
COc1ccc(C(=O)Nc2ccc(S(=O)(=O)NC(C)=O)cc2)cc1	13.1
CCC1=NN2C(=N)/C(=C/c3ccc(-c4cccc(C(=O)O)c4)o3)C(=O)N=C2S1	1.4
CCc1ccc(NC(=O)C2CC(=O)N=C(N)S2)cc1 (stereo not given)	-2.4
O=c1c2c(nc3cc(-c4ccco4)[nH]n13)CCS2	78.9
CCOc1ccc(N2C(=O)C3CC=CCC3C2=O)cc1 (stereo not given)	14.7
CCOc1ccc(/C=C2/SC(=S)NC2=O)cc1Cl	11.7
O=C(O)CCC(=O)Nc1ccc2nn(-c3ccccc3)nc2c1	3.6
CCOC(=O)C1=C(c2ccccc2)N=c2s/c(=C\c3cccnc3)c(=O)n2C1c1cc(OC)ccc1OC (stereo not given)	-3
Cc1ccc(C(=O)Nn2c(O)c(C3=c4ccccc4=NC3=O)sc2=S)cc1	-18.6
CCC(=O)Nc1nc(C)c(-c2csc(Nc3cccc(C(=O)O)c3)n2)s1	34.5
COc1ccc(/C=C2\C=C(c3ccc(Cl)cc3)OC2=O)cc1[N+](=O)[O-]	36.4
CC(=O)Nc1ccc(S(=O)(=O)N(Cc2ccccc2)C(C)C)cc1	130
O=C(O)CCN1C(=O)/C(=C/c2cn(-c3ccccc3)nc2-c2cccs2)SC1=S	-14.1
CCOC(=O)c1c(-c2ccccc2)oc2ccc(OC(=O)C(C)(C)C)cc12	10.8

Compound	displacement [%]
O=C(Nc1cccc(NC(=O)c2ccccc2Cl)c1)c1ccc(-c2ccc(Br)cc2)o1	57.3
NC(=O)c1ccccc1N=Cc1cc(Cl)cc(Cl)c1O	-7.2
C=CCn1c(C)c(/C=C(/C#N)C(=O)Nc2ccc(OC)cc2)c2ccccc21	-6.6
COc1cc(CN2CCN(Cc3ccccn3)CC2)cc(OC)c1OC	-5.1
Cc1ccccc1OCCn1cc(C=C2C(=O)NC(=S)NC2=O)c2ccccc21	6.1
COC(=O)C1=C(C)N(C)C(=O)/C1=C\c1ccc(C(=O)OC)cc1	16.4
CCCCOc1ccc2c3c(cccc13)C(=O)c1ccccc1-2	176
COC(=O)C1=C(C)N(c2ccc(C)c(C)c2)/C(=C/c2ccco2)C1=O	8.8
Cc1ccccc1-c1cc(C(=O)N2CCOCC2)c2ccccc2n1	4
O=C(CN1C(=O)c2ccccc2C1=O)Nc1nc(-c2ccccc2)cs1	-6.7
N#C/C(=C\c1ccco1)c1nc(-c2ccccc2)cs1	58.3
COc1cc(/C=C/c2[nH]c(=O)[nH]c(=O)c2[N+](=O)[O-])cc(Br)c1OCc1ccccc1	15.6
CCOC(=O)C1=C(C)NC(C)=C(C(=O)OCC)C1c1ccc(F)cc1	0
COc1ccc(-n2c(=O)c3c4c(sc3n3c(SCCC(C)C)nnc23)CCCC4)cc1	89.8
Cc1ccc(-c2[nH]n3c(=O)c4c(nc3c2C)CCS4)cc1	-0.6
Cc1ccc(C2/C(=C(\O)c3ccccc3)C(=O)C(=O)N2c2nncs2)cc1 (stereo not given)	11.3
O=C(NCCCNC(=O)c1cccc(F)c1)c1cccc(F)c1	3.2
CCOC(=O)C1=C(C)N=c2s/c(=C\c3ccc(O)c(OC)c3)c(=O)n2C1c1cccc(OC)c1 (stereo not given)	-2.1
C[C@@H]1O[C@@H](Nc2ccc(Cl)cc2[N+](=O)[O-])[C@H](O)[C@H](O)[C@H]1O	54.7
CC(C)(C)C1(O)CC(c2ccccc2)=NO1 (stereo not given)	18.6
Cc1cccc(NC(=O)COc2ccccc2)n1	13.2
Cc1cc(NC(=O)c2ccc(-c3ccc(Br)cc3)o2)ccc1NC(=O)c1ccco1	-2.6

Compound	displacement [%]
O=C1S/C(=C/c2ccc(Cl)c(Cl)c2)C(=O)N1c1ccccc1	17.9
O=C(C1=C(O)C(=O)N(c2nncs2)C1c1cccc([N+](=O)[O-])c1)c1cccs1 (stereo not given)	7.1
CC1=NN(c2ccc(S(N)(=O)=O)cc2)C(=O)/C1=C\c1ccc(-c2ccc(C)c(Cl)c2)o1	4
CCN(CC)C(=O)Cc1ccc2c3c(cccc13)CC2	12.7
COc1cc(/C=C/c2cc(C(F)(F)F)[nH]c(=O)n2)cc(OC)c1OC	2.7
O=c1c2c(nc3cc(-c4cccs4)[nH]n13)CCC2	5.7
COc1ccc2c(c1)cc(C(=O)NN)n2C	67.4
N#C/C(=C\c1ccc(-c2ccccc2[N+](=O)[O-])o1)C(=O)Nc1cccc(Br)c1	-6.3
Cc1ccc(N2CC(C(=O)Nc3ccccc3Br)CC2=O)cc1 (stereo not given)	11.9
CCN(CC)CCCCOc1ccc(Cl)cc1C	-7.4
CC(=O)Nc1ccccc1NC(=O)c1ccc(Cl)cc1	11.4
CC(=O)c1ccc(N2CCN(C(=O)c3cccs3)CC2)c(F)c1	-4.6
Cc1[nH]c2ccc(Br)cc2c1CC(=O)N/N=C/c1ccc(Cl)c(Cl)c1	5.1
O=C1NC(=O)N(c2ccccc2)C(=O)/C1=C\c1cccn1-c1cccc([N+](=O)[O-])c1	-2.6
O=C(O)c1ccc(Cl)c(S(=O)(=O)N2CCCC2)c1	5.8
COc1ccc(Nc2ncnc3ccc(C)cc23)cc1	9
Cc1cc2nc3s/c(=C/c4ccc5c(c4)OCO5)c(=O)n3c2cc1C	-11.4
O=C(O)c1cccc2c1NC(c1cccc3ccccc13)C1CC=CC21 (stereo not given)	25.1
O=C(/C=C/c1ccccc1)C1=C(O)C(=O)N(c2ccccn2)C1c1ccccc1F (stereo not given)	93.5
N#C/C(=C\c1ccc(F)cc1)c1nn(CCO)c(N)c1C#N	-45.5
NS(=O)(=O)c1ccc(N/C=C/C(=O)c2ccco2)cc1	74.8
O=C(NC(=S)Nc1ccc2c(c1)-c1ccccc1C2)c1ccccc1	51.9

Compound	displacement [%]
O=C(COC(=O)C1CC(=O)N(c2ccc(Cl)cc2)C1)c1ccccc1 (stereo not given)	9.1
O=c1c(C=NCc2cccs2)c(C(F)(F)F)[nH]n1-c1nc2ccccc2s1	-13.8
FC(F)(F)c1ccccc1CN1CCN(Cc2c[nH]c3ccccc23)CC1	-5.2
COc1ccc(CN2CCN(C(=O)c3ccc(F)cc3)CC2)cc1Br	8.4
CCN(CC)c1ccc(N2C(=O)/C(=C/C=C/c3ccccc3)SC2=S)cc1	-4.2
Cc1cc(Cl)ccc1NC(=O)Cc1ccccc1	-10
CCc1ccc(OCC(=O)Nc2ccc(O)c(-c3nc4cc(C)ccc4o3)c2)cc1	7.4
COc1ccc(OCCOCCN2CCC(C)CC2)cc1	-9.4
CCOc1cc(C2/C(=C(\O)c3ccc(C)cc3)C(=O)C(=O)N2c2nncs2)ccc1O (stereo not given)	8.3
COc1ccc(C(=O)Nc2cccc(S(N)(=O)=O)c2)cc1	-5.8
Cc1ccc(CNS(=O)(=O)c2ccccc2[N+](=O)[O-])cc1	5.2
CCOc1cc(/C=C2/SC(=S)N(C)C2=O)ccc1OC(=O)c1ccc(C)cc1	62.3
Cc1cc(=O)n2cc(Br)ccc2n1	0.1
COc1ccc(/C(N)=N/OC(=O)c2ccc(C)c([N+](=O)[O-])c2)cc1	-1.8
COc1ccc(N=C2NC(=O)/C(=C/c3ccc(N(C)C)cc3)S2)cc1	84.9
COc1ccc(N2C(=O)C3C4C=CC(C4=C(C)C)C3C2=O)cc1 (stereo not given)	120
CCCCOc1ccc(C(=O)N2CCN(c3cccc(C)c3C)CC2)cc1	-8.2
COc1ccc(N=Cc2c(O)n(-c3cc(OC)ccc3OC)c(=O)[nH]c2=O)cc1	103
O=C(Nc1sc2c(c1C(=O)Nc1ccccn1)CCCCC2)c1ccccc1F	-3
N#C/C(=C\c1cccs1)c1nc(-c2ccc(Br)cc2)cs1	5.9
CCN(CC)c1ccc(/C=C2\SC(=S)N(CCc3ccccc3)C2=O)cc1	86
CC1=C(C(=O)Nc2ccc(Br)cc2)C(c2ccccc2Br)NC(=S)N1 (stereo not given)	-7

Compound	displacement [%]
COc1cc(/C=C2\SC(=NCc3ccccc3)N(Cc3ccccc3)C2=O)cc(Br)c1O	-5.7
Cc1csc(-c2cc3ccc(O)c(CN4CC5(C)CC4CC(C)(C)C5)c3oc2=O)n1 (stereo not given)	138
O=C(/C=C/c1ccccc1)Nc1nc2ccc(Br)cc2s1	15
CCOc1ccc(C(=O)Nc2cccc3nsnc23)cc1[N+](=O)[O-]	10.7
O=C1NC(=Nc2ccc(O)cc2)S/C1=C\c1ccc(F)cc1	7.7
CCN(Cc1ccccc1)S(=O)(=O)c1ccc(NC(C)=O)cc1	19.2
O=C(NC(=S)Nc1ccccc1)c1ccccc1	4.7
Cc1ccc(-c2csc(/C(C#N)=C/c3ccsc3)n2)cc1	-5.9
CN(c1ccccc1)c1ccc(C=C2C(=O)NC(=O)NC2=O)cc1	19.6
CCOC(=O)c1ccc(-n2c(C)cc(C=C3C(=O)c4ccccc4C3=O)c2C)cc1	11.9
O=S(=O)(c1ccc(C=Nc2ccc(Br)cc2)cc1)c1ccc(C=Nc2ccc(Br)cc2)cc1	-8.7
O=C(Cn1cc(/C=C2/C(=O)NC(=O)N(c3ccccc3F)C2=O)c2ccccc21)Nc1ccccc1	51.1
COC(=O)c1sc(NC(=O)c2c(-c3c(Cl)cccc3Cl)noc2C)c(C#N)c1C	3.1
CCN1C(=O)/C(=C\c2ccc(O)c(OC)c2)SC1=S	-3.9
CCOC(=O)c1cc(-c2ccc(C=C3C(=O)N(C)C(=O)N(C)C3=O)o2)ccc1Cl	111
O=C(N/N=C/c1ccc(Cl)cc1)c1ccc(O)cc1	-1.1
CCSc1nnc2n(-c3ccc(OC)cc3)c(=O)c3c4c(sc3n12)CCCC4	119
COc1ccccc1C1=N/C(=C\c2ccc([N+](=O)[O-])cc2)C(=O)O1	27.4
NC(=O)Cn1cc(/C=C2\C(=O)NC(=O)N(Cc3ccccc3)C2=O)c2ccccc21	17
COc1cc(/C=C2/C(=O)NC(=O)N(c3ccccc3)C2=O)ccc1OCC(=O)O	6.2
C=CCN1C(=O)/C(=C\c2ccc(-c3ccc(F)c(Cl)c3)o2)SC1=S	39.4
CCN1C(=O)/C(=C\c2cn(CCOc3ccccc3C)c3ccccc23)SC1=S	127
